The values that follow come from PubChem BioAssay (EPA / NIEHS).

Values joined by “and” are separate entries in the source; they are usually repeats but may differ in a detail not shown here. Identical values can stand only once. Results filed as inconclusive are left out. Where a structure was tested more than once in an assay, its records may differ in their call. Active and inactive are the calls of the source. How the source made its calls: active means hit-call score of the fitted dose curve at least 0.9, where 1 is the maximum; inconclusive means response in the unintended direction; inactive means score below 0.9.

As a reminder, the AC50 is the midpoint of the concentration-response curve, whichever way the signal moves.

Sequence of bovine Estrogen Receptor (ER), ESR1 (gene 407238) (P49884 whole entry, looked up): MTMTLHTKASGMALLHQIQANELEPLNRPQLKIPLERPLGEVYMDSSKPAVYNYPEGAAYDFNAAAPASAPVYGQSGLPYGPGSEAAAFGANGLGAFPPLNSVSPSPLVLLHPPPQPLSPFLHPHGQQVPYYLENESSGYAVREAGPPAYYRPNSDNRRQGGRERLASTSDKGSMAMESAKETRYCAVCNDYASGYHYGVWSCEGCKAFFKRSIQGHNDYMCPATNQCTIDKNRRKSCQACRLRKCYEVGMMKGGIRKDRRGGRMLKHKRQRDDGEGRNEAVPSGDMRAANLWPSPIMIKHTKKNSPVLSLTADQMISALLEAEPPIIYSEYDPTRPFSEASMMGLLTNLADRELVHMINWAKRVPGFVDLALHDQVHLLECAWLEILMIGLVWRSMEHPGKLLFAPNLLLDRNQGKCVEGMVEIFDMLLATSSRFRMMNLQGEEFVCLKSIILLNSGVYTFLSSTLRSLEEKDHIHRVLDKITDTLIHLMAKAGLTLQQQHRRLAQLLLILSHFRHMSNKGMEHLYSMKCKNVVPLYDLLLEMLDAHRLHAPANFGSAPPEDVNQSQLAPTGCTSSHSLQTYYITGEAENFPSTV

This assay addresses bovine Estrogen Receptor (ER), ESR1 (gene 407238) (UniProt P49884). Put plainly: NVS_NR_bER: NovaScreen (NVS) Nuclear Receptor Binding Assay for bovine Estrogen Receptor (ER) (AID 2283345).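 Further: actives lower the bound radioligand count which means they displace the ER ligand.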 The method, then:
NVS_NR_bER is a biochemical, single-readout assay that uses extracted gene-proteins from Bovine uterine membranes in a tissue-based cell-free assay. Measurements were taken 18 hours after chemical dosing in a 96-well plate.NVS_NR_bER is one of one assay component(s) measured or calculated from the NVS_NR_bER assay. It is designed to make measurements of radioligand binding, a form of binding reporter, as detected with scintillation counting signals by Lysate-based radiodetection technology.Data from the assay component NVS_NR_bER was analyzed into 1 assay endpoint. This assay endpoint, NVS_NR_bER, was analyzed in the positive analysis fitting direction relative to DMSO as the negative control and baseline of activity. Using a type of binding reporter, loss-of-signal activity can be used to understand changes in the binding as they relate to the gene ESR1. Furthermore, this assay endpoint can be referred to as a primary readout, because the performed assay has only produced 1 assay endpoint. To generalize the intended target to other relatable targets, this assay endpoint is annotated to the nuclear receptor intended target family, where the subfamily is steroidal.
Binding assays used specific radioligands (tritiated, iodinated) with non-radioactive competitive displacement ligands in agonist or antagonist protocols (as indicated) and various reference compounds and inhibitors to titrate specific binding to receptors and transporters. Most enzyme assays (CYPs, kinases, phosphatases, proteases, HDACs) used recombinant protein and specific substrates (fluorescence mostly, some colorimetric and radioactive) and inhibitors, followed by a biochemical separation of substrate and product. All assays for the biochemical HTS were initially run in duplicate at a single concentration (10 uM for CYP450 assays and 25 uM for all others). […] Each assay was run with positive and negative controls, and concurrent controls on every plate. The follow-up (secondary) screen tested active chemical-pairs in concentration series, as well as a few additional assays not tested in the primary screen, some selected negative inactives, and several cases re-run in the concentration series for confirmatory purposes.
With `O=C1OC2(c3ccccc31)c1cc(Br)c(O)c(Br)c1Oc1c2cc(Br)c(O)c1Br`, the compound was classed as inactive. Same read-out and setting: next, `Oc1cc2ccccc2c2ccccc12`: “inactive”; `Cc1cc(CCN2CCN(c3nsc4ccccc34)CC2)cc2c1NC(=O)CC2(C)C`: “inactive”.

Regarding `c1ccc2cc3c(ccc4ccccc43)cc2c1`, the compound was classed as inactive. Same read-out and setting: next, `OC1CCC(C2CCCCC2)CC1` (centres undefined): “inactive”; `O=[N+]([O-])c1ccc(O)cc1`: “inactive”.

Consider `CC#C[C@]1(O)CC[C@H]2[C@@H]3CCC4=CC(=O)CCC4=C3[C@@H](c3ccc(N(C)C)cc3)C[C@@]21C`, for which the call was inactive; the AC50 is 10 µM (active) and 16.2 µM (active) and 8.77 µM (active). For the compound `OCCC(F)(F)C(F)(F)C(F)(F)C(F)(F)C(F)(F)C(F)(F)C(F)(F)C(F)(F)F`, the compound was classed as inactive.

For the compound `CN1CCC[C@H]1c1cccnc1`, the result was inactive. For `CCC(C)(C)C1CCC(O)CC1` (centres undefined), the AC50 is 16.4 µM (active) and 12.9 µM (active). Still for that read-out and setting: next, `NC(=O)N1C(=O)C(C(=O)c2cc(Cl)cs2)c2cc(F)c(Cl)cc21` (centres undefined): 25 µM (active).

On to `O=C(O)Cc1cc(I)c(Oc2cc(I)c(O)c(I)c2)c(I)c1`, for which the compound was classed as inactive. The same measure, in the same setting: next, `CCN(CC)CCNc1ccc(CNC=O)c2sc3ccc(OC)cc3c(=O)c12`: “inactive”; `C[C@@H]1C[C@H]2[C@@H]3CCC4=CC(=O)C=C[C@]4(C)[C@@]3(F)[C@@H](O)C[C@]2(C)[C@@]1(O)C(=O)COP(=O)(O)O`: “inactive”. Still for that read-out and setting: to `C=C(C)C(=O)OCCC(F)(F)C(F)(F)C(F)(F)C(F)(F)C(F)(F)C(F)(F)F` belongs “inactive”; to `CN1CCN(c2ccccc2/C=C2\SCCN(c3ccc(Cl)c(Cl)c3)C2=O)CC1`, “inactive”. `CCCOC(=O)c1ccc(O)cc1`: the result was inactive. Still for that read-out and setting: to `CC1=C(/C=C/C(C)=C/C=C/C(C)=C/C(=O)O)C(C)(C)CCC1` belongs “inactive”. `CCCCCCCCCCCCc1ccccc1S(=O)(=O)O`: the AC50 was 39.1 µM (active).

On to `ClC1=C(Cl)C(Cl)(Cl)C(Cl)=C1Cl`, for which the result was inactive. On the same count and under the same terms, next, `Cc1oc(-c2ccccc2)nc1CCOc1ccc(C[C@H](Nc2ccccc2C(=O)c2ccccc2)C(=O)O)cc1`: “inactive”. As for `COCC(C)O` (centres undefined), the AC50 was 3.69 µM (active).

Take `C#C[C@]1(O)CC[C@H]2[C@@H]3CCC4=CC(=O)CC[C@@H]4[C@H]3CC[C@@]21C`: the result was inactive.
